Source: PubChem BioAssay (Tox21)
“And” between values parts separate entries of the source, which are not always exact repeats. Identical values can stand only once. Results filed as inconclusive are left out. The source made the active and inactive calls. Unless noted, the call rests on the fitted dose curve; in most records, active means well fitted curve in the direction sought with a large enough effect in the repeat runs; inconclusive means weak or mixed curves; inactive means no such curve, though single readings can be large; an effect the other way counts as inactive or inconclusive.

What was measured:
[1] = qHTS assay to identify small molecule agonists of the androgen receptor (AR) signaling pathway in the presence of an antagonist - cell viability counter screen (AID 1259379); further: nearly all actives have a fitted effect of over 25% in size; further: potency means the concentration at half of the fitted maximal effect
Outline: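 MDA-kb2 viability measured by CellTiter-Fluor fluorescence in the same wells as the luciferase signal; nilutamide 3.0uM final; 15-point compound titration; 16 hr at 37C.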

[2] = qHTS assay to identify small molecule antagonists of the estrogen receptor beta (ER-beta) signaling pathway - cell viability counter screen (AID 1259382); further: nearly all actives have a fitted effect of over 55% in size; further: potency means the concentration at half of the fitted maximal effect
Outline: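 Readout: luminescence, CellTiter-Glo, same wells as bla assay. System: ER-beta-UAS-bla GripTite HEK293T, 2% charcoal-stripped FBS. Exposure: compounds plus 1nM 17-beta-estradiol, 16 hr, 37C.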

[3] = qHTS assay to identify small molecule agonists or antagonists of the thyroid stimulating hormone receptor (TSHR) signaling pathway - wild type cell line counter screen (AID 1259384; calls by dose curve)
Outline: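 Counter screen in untransfected Hek293: compounds (15-point titration, triplicate) plus phosphodiesterase inhibitor Ro20-1724 added after 18 h plating; 30 min RT. Intracellular cAMP via competitive d2/cryptate immunoassay, 1 h incubation.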

[4] = molecular target: Thyrotropin receptor (Homo sapiens) (UniProt P16473); test: qHTS assay to identify small molecule antagonists of the thyroid stimulating hormone receptor (TSHR) signaling pathway (AID 1259385; calls by dose curve; further: nearly all actives have a fitted effect of over 20% in size; further: potency means the concentration at half of the fitted maximal effect)
Thyrotropin receptor (Homo sapiens), sequence (P16473 whole entry, looked up): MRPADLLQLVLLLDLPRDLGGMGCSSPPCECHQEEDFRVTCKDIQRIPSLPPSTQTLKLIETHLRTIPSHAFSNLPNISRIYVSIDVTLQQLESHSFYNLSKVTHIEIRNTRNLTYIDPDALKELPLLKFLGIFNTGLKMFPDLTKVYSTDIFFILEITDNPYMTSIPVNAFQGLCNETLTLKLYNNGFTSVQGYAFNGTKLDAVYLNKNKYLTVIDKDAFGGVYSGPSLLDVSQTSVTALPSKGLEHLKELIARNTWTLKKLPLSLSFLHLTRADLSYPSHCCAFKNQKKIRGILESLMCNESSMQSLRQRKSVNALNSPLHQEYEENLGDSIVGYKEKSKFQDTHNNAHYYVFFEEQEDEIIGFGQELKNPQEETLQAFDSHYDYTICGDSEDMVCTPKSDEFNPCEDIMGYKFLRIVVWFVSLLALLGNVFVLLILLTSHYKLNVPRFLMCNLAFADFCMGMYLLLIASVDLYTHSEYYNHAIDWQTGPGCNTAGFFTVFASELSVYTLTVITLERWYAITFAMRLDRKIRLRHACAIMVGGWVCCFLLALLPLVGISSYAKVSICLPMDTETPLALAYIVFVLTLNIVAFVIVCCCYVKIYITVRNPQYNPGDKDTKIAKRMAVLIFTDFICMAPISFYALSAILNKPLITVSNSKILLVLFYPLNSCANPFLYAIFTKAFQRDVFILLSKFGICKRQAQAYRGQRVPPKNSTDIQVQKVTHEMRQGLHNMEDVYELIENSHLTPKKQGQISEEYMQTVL
Outline: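 Antagonist mode: compound-treated TSHR-expressing HEK293 cells were stimulated with 1.5 ng/mL TSH (final) in presence of Ro20-1724 for 30 min at RT. HTRF cAMP detection after 1 h; each compound tested at 15 concentrations, triplicate.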

[5] = qHTS assay to identify small molecule agonists of the estrogen receptor alpha (ER-alpha) signaling pathway in the presence of an antagonist - cell viability counter screen (AID 1259386);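 further: cells exposed to compounds for 22 h at 37 °C before the viability read; nearly all actives have a fitted effect of over 30% in size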; further: potency means the concentration at half of the fitted maximal effect
Outline: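 The test measures whether compounds kill ER-alpha reporter cells (VM7Luc4E2) under antagonist co-treatment (ICI-182,780, 10.0nM). Fluorescence from CellTiter-Fluor is read after a 22hr exposure.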

[6] = qHTS assay to identify small molecule antagonists of the progesterone receptor (PR) signaling pathway - cell viability counter screen (AID 1346798); further: nearly all actives have a fitted effect of over 50% in size; further: potency means the concentration at half of the fitted maximal effect
Outline: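 In the same plates used for the beta-lactamase readout, cell viability of compound- and R5020-treated PR-UAS-bla HEK293T cells (16 hr, 37C) was assessed by CellTiter-Glo luminescence.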

[7] = qHTS assay to identify small molecule agonists of the progesterone receptor (PR) signaling pathway - cell viability counter screen (AID 1346799; calls by dose curve; further: nearly all actives have a fitted effect of over 45% in size; further: potency means the concentration at half of the fitted maximal effect)
Outline: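 Multiplexed viability read: CellTiter-Glo luminescence, 30 min RT, following LiveBLAzer FRET measurement on PR-UAS-bla HEK293T cells exposed to compounds 16 hr.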

[8] = qHTS assay to identify small molecule antagonists of the TGF-beta/Smad signaling pathway - cell viability counter screen (AID 1346824); further: nearly all actives have a fitted effect of over 50% in size; further: potency means the concentration at half of the fitted maximal effect
Outline: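 Cytotoxicity counter-screen run in the same wells as the beta-lactamase Smad reporter read: CellTiter-Glo luminescence after 30 min at room temperature. HEK 293T SBE-bla cells had 5 hr compound exposure at 37 C with TGF-beta1 (0.25 ng/mL stock).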

[9] = qHTS assay to identify small molecule agonists of the TGF-beta/Smad signaling pathway - cell viability counter screen (AID 1346829); further: nearly all actives have a fitted effect of over 45% in size; further: potency means the concentration at half of the fitted maximal effect
Outline: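 Tox21 qHTS format: SBE-bla HEK 293T cells treated with DMSO-dissolved compounds for 5 hr; CellTiter-Glo luminescence after 30 min at room temperature.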

[10] = qHTS assay to identify small molecule agonists of the TGF-beta/Smad signaling pathway (AID 1346859; active means well fitted activation curve with a large enough effect in the signal ratio in the repeat runs, not every such curve was filed as active; the % refers to the signal ratio; further: series mostly up to about 77 µM)
Outline: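 Screening used HEK 293T SBE-bla cells at 4,000/well. Test agents: 5 hr, 37 C. Detection: FRET substrate, 2 hr RT, then excitation 405 nm with emissions at 460 and 530 nm.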

[11] = molecular target: Thyrotropin-releasing hormone receptor (Homo sapiens) (UniProt P34981); test: qHTS assay to identify small molecule antagonists of the thyrotropin-releasing hormone receptor (TRHR) signaling pathway (AID 1346877; active means well fitted inhibition curve with a large enough effect in the repeat runs, not every such curve was filed as active; further: series mostly up to about 51 µM)
Thyrotropin-releasing hormone receptor (Homo sapiens), sequence (P34981 whole entry, looked up): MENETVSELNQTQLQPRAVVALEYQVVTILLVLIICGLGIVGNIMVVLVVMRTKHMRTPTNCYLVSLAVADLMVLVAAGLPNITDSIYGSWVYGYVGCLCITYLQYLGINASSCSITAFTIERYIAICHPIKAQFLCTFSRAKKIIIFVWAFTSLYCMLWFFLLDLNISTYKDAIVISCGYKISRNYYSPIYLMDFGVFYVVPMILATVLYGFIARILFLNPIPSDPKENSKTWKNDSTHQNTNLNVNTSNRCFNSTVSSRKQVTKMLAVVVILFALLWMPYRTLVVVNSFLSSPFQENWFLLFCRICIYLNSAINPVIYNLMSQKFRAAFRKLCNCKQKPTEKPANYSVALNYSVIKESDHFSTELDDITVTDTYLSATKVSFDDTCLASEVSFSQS
Outline: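 Overnight-plated (18 h, 37 °C) HEK293 cells expressing TRHR were dye-loaded 2 h, treated with compound, then stimulated with TRH at 1 nM final. Fluorescence intensity was captured every second for 3 min.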

[12] = molecular target: Thyrotropin-releasing hormone receptor (Homo sapiens) (UniProt P34981); test: qHTS assay to identify small molecule agonists of the thyrotropin-releasing hormone receptor (TRHR) signaling pathway (AID 1346891; calls by dose curve; further: series mostly up to about 58 µM)
Outline: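 Readout was intracellular calcium fluorescence in TRHR-Hek293 cells. Cells were incubated 18 h, dye-loaded 2 h at 37 °C, and treated with compound in agonist mode.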

[13] = Human pregnane X receptor (PXR) small molecule agonists, qHTS cell viability counter screen (AID 1346977); further: nearly all actives have a fitted effect of over 50% in size; further: potency means the concentration at half of the fitted maximal effect
Outline: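 In each well, the PXR reporter HepG2 line was checked for viability: CellTiter-Fluor reagent added 23hr post-dosing, fluorescence read after 1hr incubation at 37C.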

[14] = qHTS assay to identify small molecule agonists of the estrogen receptor beta (ER-beta) signaling pathway - cell viability counter screen (AID 1259380); further: nearly all actives have a fitted effect of over 30% in size; further: potency means the concentration at half of the fitted maximal effect
Outline: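 Measured: luminescence from CellTiter-Glo after 30 min at room temperature, added to wells already read for the LiveBLAzer FRET reporter (2 hr substrate); ER-beta-UAS-bla HEK293T cells had 16 hr compound treatment at 37C, 5% CO2.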

[15] = molecular target: Progesterone receptor (Homo sapiens) (UniProt P06401); test: qHTS assay to identify small molecule agonists of the progesterone receptor (PR) signaling pathway (AID 1346784; calls by dose curve; further: nearly all actives have a fitted effect of over 30% in size)
Progesterone receptor (Homo sapiens), sequence (P06401 whole entry, looked up): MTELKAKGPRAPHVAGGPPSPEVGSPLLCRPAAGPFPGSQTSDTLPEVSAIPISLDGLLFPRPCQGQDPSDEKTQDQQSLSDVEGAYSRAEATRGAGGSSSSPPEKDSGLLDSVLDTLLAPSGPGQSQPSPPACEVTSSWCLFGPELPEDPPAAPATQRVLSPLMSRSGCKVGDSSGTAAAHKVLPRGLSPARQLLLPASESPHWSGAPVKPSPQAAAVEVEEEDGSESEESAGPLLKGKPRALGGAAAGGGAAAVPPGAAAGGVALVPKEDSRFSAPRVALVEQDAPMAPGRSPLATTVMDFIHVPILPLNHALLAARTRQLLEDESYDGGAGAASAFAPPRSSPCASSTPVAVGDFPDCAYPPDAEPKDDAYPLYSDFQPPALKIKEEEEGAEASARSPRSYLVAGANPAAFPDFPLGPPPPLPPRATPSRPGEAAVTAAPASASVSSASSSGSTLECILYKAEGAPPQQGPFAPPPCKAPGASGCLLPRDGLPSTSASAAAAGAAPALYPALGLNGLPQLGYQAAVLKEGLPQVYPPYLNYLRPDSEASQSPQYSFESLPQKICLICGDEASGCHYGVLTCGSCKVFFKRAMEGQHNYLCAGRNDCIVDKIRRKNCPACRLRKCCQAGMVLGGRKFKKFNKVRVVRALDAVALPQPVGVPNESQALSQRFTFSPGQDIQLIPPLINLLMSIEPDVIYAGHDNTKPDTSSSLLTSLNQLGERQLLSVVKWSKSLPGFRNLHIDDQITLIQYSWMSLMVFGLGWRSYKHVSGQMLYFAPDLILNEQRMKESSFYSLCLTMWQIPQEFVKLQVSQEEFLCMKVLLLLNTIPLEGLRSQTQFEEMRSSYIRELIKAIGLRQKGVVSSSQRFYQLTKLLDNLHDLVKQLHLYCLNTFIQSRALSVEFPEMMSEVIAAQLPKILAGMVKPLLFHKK
Outline: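 Reporter assay, GripTite PR-UAS-bla HEK 293T cells: 16 hr exposure to DMSO-dissolved compounds at 37C, 5% CO2, in steroid-depleted (2% charcoal-stripped FBS) medium; beta-lactamase measured by FRET fluorescence.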

[16] = molecular target: Progesterone receptor (Homo sapiens) (UniProt P06401); test: qHTS assay to identify small molecule antagonists of the progesterone receptor (PR) signaling pathway (AID 1346795; active means well fitted inhibition curve with a large enough effect in the signal ratio in the repeat runs, not every such curve was filed as active; the % refers to the signal ratio)
Outline: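 Stimulus R5020 at 1 nM final; cells HEK293T PR-UAS-bla; medium with 2% charcoal-stripped FBS; compound exposure 16 hr at 37C, 5% CO2; detection by FRET beta-lactamase substrate, 2 hr, room temperature.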

[17] = molecular target: Estrogen receptor (Homo sapiens) (UniProt P03372); test: qHTS assay to identify small molecule agonists of the estrogen receptor alpha (ER-alpha) signaling pathway in the presence of an antagonist (AID 1259383; calls by dose curve; further: top concentration of the series differs between compounds; nearly all actives have a fitted effect of over 15% in size)
Estrogen receptor (Homo sapiens), sequence (P03372 whole entry, looked up): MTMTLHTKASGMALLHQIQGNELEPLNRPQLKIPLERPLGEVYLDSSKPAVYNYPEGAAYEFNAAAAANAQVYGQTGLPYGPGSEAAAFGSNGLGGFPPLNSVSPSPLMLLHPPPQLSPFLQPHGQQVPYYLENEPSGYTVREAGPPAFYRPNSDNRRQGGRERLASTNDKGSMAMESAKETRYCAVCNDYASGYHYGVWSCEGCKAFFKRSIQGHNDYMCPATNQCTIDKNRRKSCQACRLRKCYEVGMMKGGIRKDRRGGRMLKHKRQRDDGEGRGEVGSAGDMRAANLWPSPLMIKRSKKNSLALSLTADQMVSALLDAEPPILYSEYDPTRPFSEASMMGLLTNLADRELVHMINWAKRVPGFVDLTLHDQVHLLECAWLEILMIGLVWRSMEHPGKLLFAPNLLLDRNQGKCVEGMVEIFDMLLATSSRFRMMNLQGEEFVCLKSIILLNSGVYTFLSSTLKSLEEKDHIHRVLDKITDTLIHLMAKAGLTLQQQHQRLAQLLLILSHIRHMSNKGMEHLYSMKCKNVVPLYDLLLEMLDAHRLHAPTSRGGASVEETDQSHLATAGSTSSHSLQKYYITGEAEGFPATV
Outline: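 Quantitative HTS confirmation: compounds titrated at 15 concentrations onto estrogen-deprived VM7Luc4E2 cells carrying a four-ERE luciferase construct, with ICI-182,780 present at 10.0nM final. Signal is luminescence after 22hr exposure.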

[18] = molecular target: Androgen receptor (Homo sapiens) (UniProt P10275); test: qHTS assay to identify small molecule agonists of the androgen receptor (AR) signaling pathway in the presence of an antagonist (AID 1259381; calls by dose curve; further: nearly all actives have a fitted effect of over 15% in size)
Androgen receptor (Homo sapiens), sequence (P10275 whole entry, looked up): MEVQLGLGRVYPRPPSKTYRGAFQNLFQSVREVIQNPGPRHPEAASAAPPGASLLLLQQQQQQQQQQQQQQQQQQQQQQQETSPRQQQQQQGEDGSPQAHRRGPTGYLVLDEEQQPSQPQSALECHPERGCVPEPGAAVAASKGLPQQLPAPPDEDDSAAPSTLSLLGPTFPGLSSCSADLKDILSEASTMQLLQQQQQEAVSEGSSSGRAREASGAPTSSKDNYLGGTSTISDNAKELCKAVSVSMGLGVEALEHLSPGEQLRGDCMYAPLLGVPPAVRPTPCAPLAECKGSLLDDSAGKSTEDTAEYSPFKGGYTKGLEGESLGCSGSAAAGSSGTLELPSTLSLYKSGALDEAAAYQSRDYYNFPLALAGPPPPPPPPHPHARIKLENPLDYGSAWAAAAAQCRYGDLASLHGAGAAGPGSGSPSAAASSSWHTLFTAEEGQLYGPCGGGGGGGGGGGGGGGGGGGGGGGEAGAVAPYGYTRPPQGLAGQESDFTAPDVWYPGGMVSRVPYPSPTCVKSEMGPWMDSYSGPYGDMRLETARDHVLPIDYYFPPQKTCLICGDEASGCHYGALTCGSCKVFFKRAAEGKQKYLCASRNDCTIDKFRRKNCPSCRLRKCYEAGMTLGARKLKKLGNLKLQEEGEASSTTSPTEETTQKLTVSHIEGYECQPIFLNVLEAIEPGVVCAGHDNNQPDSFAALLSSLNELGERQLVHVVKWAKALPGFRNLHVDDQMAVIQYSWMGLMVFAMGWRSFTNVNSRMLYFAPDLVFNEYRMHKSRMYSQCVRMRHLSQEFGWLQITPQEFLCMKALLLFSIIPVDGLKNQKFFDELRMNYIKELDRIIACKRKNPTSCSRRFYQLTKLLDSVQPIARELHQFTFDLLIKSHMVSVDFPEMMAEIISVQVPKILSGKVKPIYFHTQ
Outline: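 Luminescent ONE-Glo read, 30min at room temperature, follows 16hr compound exposure (15 concentrations) of MDA-kb2 cells at 37C, 0% CO2, with nilutamide added at 3.0uM final.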

Measured: Potency

O=[N+]([O-])/C=C/c1ccccc1
active: [1] 44 µM and 68.6 µM | [4] 27.8 µM and 21.7 µM | [13] 24.7 µM and 19.3 µM
not listed: [14] | [15] | [16] | [17] | [18]
inactive: all other assays above

CCCC[P+](CC)(CCCC)CCCC (tested in a mixture with another compound)
not listed: [1] | [6] | [9] | [17] | [18]
inactive: all other assays above

CCC[N+](CCC)(CCC)CCC
not listed: [3] | [4] | [5] | [9] | [14] | [17] | [18]
inactive: all other assays above

CCCC(C)(COC(N)=O)COC(=O)NC(C)C (stereo not given)
not listed: [6] | [9] | [17] | [18]
inactive: all other assays above

OCC1CO1 (stereo not given)
not listed: [3] | [4] | [11] | [12] | [14] | [18]
inactive: all other assays above

OC[P+](CO)(CO)CO
not listed: [1] | [6] | [9] | [17] | [18]
inactive: all other assays above

COC1=CC(=O)O[C@@H](/C=C/c2ccc3c(c2)OCO3)C1
not listed: [7] | [14] | [16] | [17] | [18]
inactive: all other assays above

CC(Cc1ccccc1)NCc1ccccc1Cl (stereo not given)
not listed: [6] | [17] | [18]
inactive: all other assays above

c1ccc2c(c1)sc1ccccc12
not listed: [6] | [9] | [14] | [18]
inactive: all other assays above

CC(C)OC(=O)Cc1ccccc1
not listed: [14] | [18]
inactive: all other assays above

CCC(C)(C)c1ccc(O)c(C(C)(C)CC)c1
inactive: [3] | [4] | [5] | [8] | [10] | [11] | [12]
active: [14] 21.4 µM and 24.3 µM | [2] 53.9 µM and 30.6 µM | [6] 60.4 µM and 30.6 µM | [7] 24.3 µM | [13] 30.6 µM

CCCC1CCCCN1 (stereo not given)
not listed: [6] | [14] | [18]
inactive: all other assays above

COc1cc(CC(C)N)c(OC)cc1Br (stereo not given)
inactive: [1] | [3] | [4] | [15] | [7] | [8] | [9] | [10] | [11] | [12]

O=C(O)C(F)(F)C(F)(F)C(F)(F)C(F)(F)C(F)(F)C(F)(F)C(F)(F)C(F)(F)F
active: [14] 12.2 µM
not listed: [2] | [7] | [16] | [18]
inactive: all other assays above

O=C(Cl)OCCOCCOC(=O)Cl
not listed: [5] | [7] | [11] | [12] | [14]
inactive: all other assays above

[Cl-].[Cl-].[Hg+2]
active: [14] 5.42 µM and 3.86 µM | [2] 4.31 µM and 4.86 µM | [5] 54.2 µM and 27.3 µM | [6] 4.83 µM and 2.43 µM | [7] 5.42 µM and 2.17 µM | [8] 24.4 µM and 54.9 µM | [9] 54.7 µM and 54.9 µM | [13] 7.08 µM and 6.11 µM
inactive: [1] | [10]

C=CC(C)(CCC=C(C)C)OC(=O)c1ccccc1N (stereo not given)
not listed: [14] | [17] | [18]
inactive: all other assays above

COc1cc(C[C@@H](C)N)c(OC)cc1Br
inactive: [1] | [17] | [3] | [4] | [15] | [8] | [9] | [10] | [11] | [12]

OCCSSCCO
not listed: [3] | [4] | [6] | [14] | [16] | [18]
inactive: all other assays above
